Measurements reported in article PMC7862700, “An all-to-all approach to the identification of sequence-specific readers for epigenetic DNA modifications on cytosine”.

Tests used:
Test in all cases: DAPPL (digital affinity profiling via proximity ligation, sequencing); 10 mM Tris-HCl pH 7.5, 50 mM NaCl, 1 mM DTT, 4% glycerol, room temperature, 30 min; GST-TFs on glutathione beads, 16-mer random dsDNA library, 0.1% formaldehyde crosslink after washing; high values mean tight binding
Details in all cases: protein: recombinant; tags: N-terminal GST; dsDNA, one strand shown
FLI1 = biological target: T1, FLI1 (Homo sapiens, UniProt Q01543 1-452)
T1 sequence: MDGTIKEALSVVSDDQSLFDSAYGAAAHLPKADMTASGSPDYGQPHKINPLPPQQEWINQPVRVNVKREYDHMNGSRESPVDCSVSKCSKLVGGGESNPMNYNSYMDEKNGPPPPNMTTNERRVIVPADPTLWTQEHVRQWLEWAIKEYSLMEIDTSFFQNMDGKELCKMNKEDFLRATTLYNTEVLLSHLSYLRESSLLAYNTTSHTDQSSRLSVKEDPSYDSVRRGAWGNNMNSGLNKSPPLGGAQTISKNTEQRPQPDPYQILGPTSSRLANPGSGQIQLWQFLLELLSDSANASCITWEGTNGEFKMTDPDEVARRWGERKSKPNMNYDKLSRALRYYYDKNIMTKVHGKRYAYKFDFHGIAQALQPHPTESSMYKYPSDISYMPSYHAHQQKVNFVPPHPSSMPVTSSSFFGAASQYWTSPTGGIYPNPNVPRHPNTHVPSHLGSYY
Summary of the method: (§1)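 Pools were built from human transcription factors expressed in yeast as GST fusions, captured on glutathione beads and DNA-barcoded, along with a tag-only sample. Incubation with 200 nmole of a 16-mer random double-stranded DNA library lasted 30 min at room temperature in Tris/NaCl/DTT/glycerol buffer, and was followed by washing, 0.1% formaldehyde crosslinking, proximity ligation, PCR amplification and Illumina NextSeq500 sequencing. Binding signal is the quotient of each hexamer's read frequency for a factor and its frequency for the tag-only sample.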

ELK1 = biological target: T2, ELK1 (Homo sapiens, UniProt P19419 1-428)
T2 sequence: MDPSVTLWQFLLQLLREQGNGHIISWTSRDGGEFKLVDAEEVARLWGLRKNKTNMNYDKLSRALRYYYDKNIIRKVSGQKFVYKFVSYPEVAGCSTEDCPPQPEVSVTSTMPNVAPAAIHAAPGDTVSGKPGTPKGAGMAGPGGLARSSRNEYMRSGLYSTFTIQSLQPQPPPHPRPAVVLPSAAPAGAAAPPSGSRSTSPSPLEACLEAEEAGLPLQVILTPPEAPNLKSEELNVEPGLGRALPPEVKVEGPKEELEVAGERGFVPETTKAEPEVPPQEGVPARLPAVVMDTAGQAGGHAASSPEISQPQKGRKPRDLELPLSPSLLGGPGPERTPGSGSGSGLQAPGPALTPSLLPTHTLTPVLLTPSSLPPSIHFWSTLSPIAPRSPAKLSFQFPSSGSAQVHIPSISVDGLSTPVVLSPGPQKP
Summary of the method: as §1

GABPA = biological target: T3, GABPA (Homo sapiens, UniProt Q06546 1-454)
T3 sequence: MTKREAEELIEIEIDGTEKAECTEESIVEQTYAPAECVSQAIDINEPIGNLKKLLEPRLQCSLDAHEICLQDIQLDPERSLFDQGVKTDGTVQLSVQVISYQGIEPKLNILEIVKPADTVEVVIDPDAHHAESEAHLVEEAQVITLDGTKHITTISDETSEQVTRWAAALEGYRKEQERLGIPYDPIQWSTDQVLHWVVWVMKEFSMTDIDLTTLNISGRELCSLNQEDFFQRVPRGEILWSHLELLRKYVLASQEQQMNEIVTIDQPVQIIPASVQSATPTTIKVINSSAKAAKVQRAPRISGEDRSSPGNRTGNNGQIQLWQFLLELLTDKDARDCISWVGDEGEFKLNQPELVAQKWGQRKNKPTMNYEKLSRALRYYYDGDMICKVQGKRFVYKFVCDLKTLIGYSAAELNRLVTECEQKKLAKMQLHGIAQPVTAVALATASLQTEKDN
Summary of the method: as §1

ERG = biological target: T4, ERG (Homo sapiens, UniProt P11308 1-479)
T4 sequence: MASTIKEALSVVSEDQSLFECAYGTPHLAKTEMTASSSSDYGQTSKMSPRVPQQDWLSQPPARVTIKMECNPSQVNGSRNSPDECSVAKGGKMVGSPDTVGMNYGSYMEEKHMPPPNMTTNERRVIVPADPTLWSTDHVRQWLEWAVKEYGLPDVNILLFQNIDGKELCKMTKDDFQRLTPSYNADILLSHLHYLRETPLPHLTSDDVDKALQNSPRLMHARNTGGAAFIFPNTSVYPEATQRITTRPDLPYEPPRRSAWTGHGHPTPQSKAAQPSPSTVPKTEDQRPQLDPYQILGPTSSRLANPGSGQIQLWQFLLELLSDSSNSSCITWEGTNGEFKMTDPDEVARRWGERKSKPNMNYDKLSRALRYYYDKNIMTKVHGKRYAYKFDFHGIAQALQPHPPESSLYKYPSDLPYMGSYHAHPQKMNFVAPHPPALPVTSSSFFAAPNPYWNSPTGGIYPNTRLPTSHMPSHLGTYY
Summary of the method: as §1

ELF1 = ELF1 (Homo sapiens, UniProt P32519 1-619)
Chain of ELF1 (P32519 whole entry): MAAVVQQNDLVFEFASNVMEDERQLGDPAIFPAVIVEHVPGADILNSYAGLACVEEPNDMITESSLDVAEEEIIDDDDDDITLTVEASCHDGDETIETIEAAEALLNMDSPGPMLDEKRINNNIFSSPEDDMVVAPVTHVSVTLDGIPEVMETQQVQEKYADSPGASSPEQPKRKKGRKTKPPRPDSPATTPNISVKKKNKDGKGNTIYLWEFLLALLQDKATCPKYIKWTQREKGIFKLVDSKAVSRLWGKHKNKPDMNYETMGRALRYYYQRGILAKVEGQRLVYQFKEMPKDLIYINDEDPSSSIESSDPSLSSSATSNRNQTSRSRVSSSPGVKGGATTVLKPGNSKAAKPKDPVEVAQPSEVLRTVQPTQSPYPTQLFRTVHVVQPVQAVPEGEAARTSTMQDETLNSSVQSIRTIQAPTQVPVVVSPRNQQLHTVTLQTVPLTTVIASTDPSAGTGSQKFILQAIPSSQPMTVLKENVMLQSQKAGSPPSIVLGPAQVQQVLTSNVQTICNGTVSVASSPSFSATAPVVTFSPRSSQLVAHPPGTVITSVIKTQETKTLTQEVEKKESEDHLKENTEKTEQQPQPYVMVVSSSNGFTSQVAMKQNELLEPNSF
Summary of the method: as §1

EHF = biological target: T5, EHF (Homo sapiens, UniProt Q9NZC4 1-300)
T5 sequence: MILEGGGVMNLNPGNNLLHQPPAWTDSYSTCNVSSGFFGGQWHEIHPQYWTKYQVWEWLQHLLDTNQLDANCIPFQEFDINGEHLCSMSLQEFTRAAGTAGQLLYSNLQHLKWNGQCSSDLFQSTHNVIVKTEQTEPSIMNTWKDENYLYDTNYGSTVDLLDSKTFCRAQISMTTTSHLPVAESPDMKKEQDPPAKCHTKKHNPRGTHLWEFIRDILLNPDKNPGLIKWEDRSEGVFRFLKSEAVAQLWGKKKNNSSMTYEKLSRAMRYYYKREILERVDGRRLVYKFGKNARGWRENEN
Summary of the method: as §1

SPI1 = SPI1 (Homo sapiens, UniProt P17947 1-270)
Summary of the method: as §1

SPIB = SPIB (Homo sapiens, UniProt Q01892 1-262)
Chain of SPIB (Q01892 whole entry): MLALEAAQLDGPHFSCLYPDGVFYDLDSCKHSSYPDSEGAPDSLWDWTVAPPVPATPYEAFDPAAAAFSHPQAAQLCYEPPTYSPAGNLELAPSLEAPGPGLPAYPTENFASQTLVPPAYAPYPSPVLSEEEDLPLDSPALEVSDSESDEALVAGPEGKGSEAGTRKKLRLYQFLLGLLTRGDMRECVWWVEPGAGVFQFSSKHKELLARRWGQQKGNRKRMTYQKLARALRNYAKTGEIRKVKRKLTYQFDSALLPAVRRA
Summary of the method: as §1

ELK3 = biological target: T6, ELK3 (Homo sapiens, UniProt P41970 1-407)
T6 sequence: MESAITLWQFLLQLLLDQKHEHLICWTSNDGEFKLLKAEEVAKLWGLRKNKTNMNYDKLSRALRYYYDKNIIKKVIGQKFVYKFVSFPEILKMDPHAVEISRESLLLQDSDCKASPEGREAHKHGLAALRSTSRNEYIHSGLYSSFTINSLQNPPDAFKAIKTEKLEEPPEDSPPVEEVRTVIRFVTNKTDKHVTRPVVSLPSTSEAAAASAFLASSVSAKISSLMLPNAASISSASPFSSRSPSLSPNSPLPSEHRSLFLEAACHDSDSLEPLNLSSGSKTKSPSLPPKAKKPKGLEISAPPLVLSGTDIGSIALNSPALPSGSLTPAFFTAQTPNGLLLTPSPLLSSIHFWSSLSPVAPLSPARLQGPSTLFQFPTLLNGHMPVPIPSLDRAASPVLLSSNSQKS
Summary of the method: as §1

FEV = biological target: T7, FEV (Homo sapiens, UniProt Q99581 1-238)
T7 sequence: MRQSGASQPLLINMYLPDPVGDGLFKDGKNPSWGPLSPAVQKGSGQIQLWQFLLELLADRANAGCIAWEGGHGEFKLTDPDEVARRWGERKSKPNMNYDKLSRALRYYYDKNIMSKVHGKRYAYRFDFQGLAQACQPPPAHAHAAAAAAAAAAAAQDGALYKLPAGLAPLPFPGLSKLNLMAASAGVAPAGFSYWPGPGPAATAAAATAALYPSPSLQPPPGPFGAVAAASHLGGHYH
Summary of the method: as §1

ETV5 = ETV5 (Homo sapiens, UniProt P41161 1-510)
Chain of ETV5 (P41161 whole entry): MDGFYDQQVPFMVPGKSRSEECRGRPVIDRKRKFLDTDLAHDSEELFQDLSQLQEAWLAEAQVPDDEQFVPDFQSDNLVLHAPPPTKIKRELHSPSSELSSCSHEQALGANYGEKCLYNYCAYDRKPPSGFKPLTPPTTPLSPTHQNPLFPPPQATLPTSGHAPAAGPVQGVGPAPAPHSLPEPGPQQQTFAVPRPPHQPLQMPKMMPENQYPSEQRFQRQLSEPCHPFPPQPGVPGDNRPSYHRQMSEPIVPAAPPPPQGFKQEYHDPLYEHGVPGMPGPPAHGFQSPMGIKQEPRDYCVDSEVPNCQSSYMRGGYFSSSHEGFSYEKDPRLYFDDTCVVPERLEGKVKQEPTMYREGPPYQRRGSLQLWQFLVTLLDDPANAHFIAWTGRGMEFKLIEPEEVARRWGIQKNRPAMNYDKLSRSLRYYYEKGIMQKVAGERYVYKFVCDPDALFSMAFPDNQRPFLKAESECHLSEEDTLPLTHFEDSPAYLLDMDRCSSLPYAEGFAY
Summary of the method: as §1

SPIC = biological target: T8, SPIC (Homo sapiens, UniProt Q8N5J4 1-248)
T8 sequence: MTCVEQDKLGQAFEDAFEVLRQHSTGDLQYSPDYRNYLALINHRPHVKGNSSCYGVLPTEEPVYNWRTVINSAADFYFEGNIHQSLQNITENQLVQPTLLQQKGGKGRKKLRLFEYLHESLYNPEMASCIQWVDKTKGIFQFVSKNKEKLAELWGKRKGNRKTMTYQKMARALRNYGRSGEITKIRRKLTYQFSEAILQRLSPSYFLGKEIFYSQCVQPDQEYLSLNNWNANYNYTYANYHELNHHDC
Summary of the method: as §1

ELF4 = ELF4 (Homo sapiens, UniProt Q99607 1-663)
Chain of ELF4 (Q99607 whole entry): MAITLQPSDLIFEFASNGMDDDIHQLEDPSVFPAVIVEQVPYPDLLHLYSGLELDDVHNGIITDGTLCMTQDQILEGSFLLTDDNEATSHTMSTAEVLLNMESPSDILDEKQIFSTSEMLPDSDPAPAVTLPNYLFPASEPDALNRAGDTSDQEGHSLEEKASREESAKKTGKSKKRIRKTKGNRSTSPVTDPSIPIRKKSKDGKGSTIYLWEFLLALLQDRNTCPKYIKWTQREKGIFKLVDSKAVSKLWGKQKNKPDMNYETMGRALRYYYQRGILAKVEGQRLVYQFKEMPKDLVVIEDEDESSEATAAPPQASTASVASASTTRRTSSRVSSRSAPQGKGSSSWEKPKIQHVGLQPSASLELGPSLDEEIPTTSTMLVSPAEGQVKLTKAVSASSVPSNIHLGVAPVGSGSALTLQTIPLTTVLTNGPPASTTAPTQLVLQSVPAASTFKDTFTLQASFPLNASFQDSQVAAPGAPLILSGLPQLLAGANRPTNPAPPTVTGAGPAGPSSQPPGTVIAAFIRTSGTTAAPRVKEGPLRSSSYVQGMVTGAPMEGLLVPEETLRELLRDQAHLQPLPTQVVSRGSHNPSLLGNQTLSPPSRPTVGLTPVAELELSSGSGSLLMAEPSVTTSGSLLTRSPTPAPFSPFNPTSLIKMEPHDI
Summary of the method: as §1

ELK4 = biological target: T9, ELK4 (Homo sapiens, UniProt P28324-2 1-405)
T9 sequence: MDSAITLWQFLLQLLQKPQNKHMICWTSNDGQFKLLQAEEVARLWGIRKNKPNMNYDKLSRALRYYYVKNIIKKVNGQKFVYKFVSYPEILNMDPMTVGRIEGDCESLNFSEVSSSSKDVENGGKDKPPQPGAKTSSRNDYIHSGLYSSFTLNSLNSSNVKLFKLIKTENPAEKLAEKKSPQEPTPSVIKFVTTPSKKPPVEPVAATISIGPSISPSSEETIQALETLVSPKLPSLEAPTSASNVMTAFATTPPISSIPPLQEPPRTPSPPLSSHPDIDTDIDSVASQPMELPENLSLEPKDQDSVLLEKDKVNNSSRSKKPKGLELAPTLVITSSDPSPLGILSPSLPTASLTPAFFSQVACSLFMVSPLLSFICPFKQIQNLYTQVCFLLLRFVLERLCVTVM
Summary of the method: as §1

ETV2 = biological target: T10, ETV2 (Homo sapiens, UniProt O00321 1-342)
T10 sequence: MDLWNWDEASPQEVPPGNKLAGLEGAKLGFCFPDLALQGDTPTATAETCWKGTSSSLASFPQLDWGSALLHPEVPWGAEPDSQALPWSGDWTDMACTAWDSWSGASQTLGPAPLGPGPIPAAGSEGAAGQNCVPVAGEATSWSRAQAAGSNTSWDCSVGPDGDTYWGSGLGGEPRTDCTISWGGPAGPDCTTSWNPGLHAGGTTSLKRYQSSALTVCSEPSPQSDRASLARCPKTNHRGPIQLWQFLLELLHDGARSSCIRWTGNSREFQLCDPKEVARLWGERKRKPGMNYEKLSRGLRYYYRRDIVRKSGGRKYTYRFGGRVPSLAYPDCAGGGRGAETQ
Summary of the method: as §1

ELF3 = biological target: T11, ELF3 (Homo sapiens, UniProt P78545 1-371)
T11 sequence: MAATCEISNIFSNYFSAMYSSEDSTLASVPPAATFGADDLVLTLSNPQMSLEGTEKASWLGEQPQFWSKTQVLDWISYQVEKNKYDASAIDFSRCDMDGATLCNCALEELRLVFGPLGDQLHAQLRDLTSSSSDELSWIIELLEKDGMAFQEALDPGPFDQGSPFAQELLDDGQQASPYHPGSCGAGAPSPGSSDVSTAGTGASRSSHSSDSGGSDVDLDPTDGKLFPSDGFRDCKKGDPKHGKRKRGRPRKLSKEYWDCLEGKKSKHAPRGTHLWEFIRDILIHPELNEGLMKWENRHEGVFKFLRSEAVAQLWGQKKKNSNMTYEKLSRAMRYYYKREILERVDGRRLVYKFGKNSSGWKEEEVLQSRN
Summary of the method: as §1

ETV1 = ETV1 (Homo sapiens, UniProt P50549 1-477)
Chain of ETV1 (P50549 whole entry): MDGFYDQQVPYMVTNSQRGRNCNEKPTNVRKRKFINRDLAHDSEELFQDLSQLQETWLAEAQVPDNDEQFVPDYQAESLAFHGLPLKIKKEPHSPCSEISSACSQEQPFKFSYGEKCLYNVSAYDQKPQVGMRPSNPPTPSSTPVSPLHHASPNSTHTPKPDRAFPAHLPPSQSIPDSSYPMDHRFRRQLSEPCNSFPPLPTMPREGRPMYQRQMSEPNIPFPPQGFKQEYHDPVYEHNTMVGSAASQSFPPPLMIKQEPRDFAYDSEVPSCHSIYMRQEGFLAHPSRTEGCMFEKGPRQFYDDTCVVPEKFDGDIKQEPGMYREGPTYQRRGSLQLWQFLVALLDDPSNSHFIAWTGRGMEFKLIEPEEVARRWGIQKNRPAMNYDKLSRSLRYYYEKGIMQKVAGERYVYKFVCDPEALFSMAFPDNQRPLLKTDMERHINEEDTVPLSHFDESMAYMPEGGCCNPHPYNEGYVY
Summary of the method: as §1

Sequence: GCCCTC
- binding signal (FLI1): 1.12 fold enrichment (6-mer frequency, TF over GST control)
- binding signal (ELK1): 1.18 fold enrichment (6-mer frequency, TF over GST control)
- binding signal (GABPA): 1.25 fold enrichment (6-mer frequency, TF over GST control)
- binding signal (ERG): 1.11 fold enrichment (6-mer frequency, TF over GST control)
- binding signal (ELF1): 1.17 fold enrichment (6-mer frequency, TF over GST control)
- binding signal (EHF): 1.18 fold enrichment (6-mer frequency, TF over GST control)
- binding signal (SPI1): 1.1 fold enrichment (6-mer frequency, TF over GST control)
- binding signal (SPIB): 1.18 fold enrichment (6-mer frequency, TF over GST control)
- binding signal (ELK3): 1.15 fold enrichment (6-mer frequency, TF over GST control)
- binding signal (FEV): 1.18 fold enrichment (6-mer frequency, TF over GST control)
- binding signal (ETV5): 1.12 fold enrichment (6-mer frequency, TF over GST control)
- binding signal (SPIC): 1.26 fold enrichment (6-mer frequency, TF over GST control)
- binding signal (ELF4): 1.3 fold enrichment (6-mer frequency, TF over GST control)
- binding signal (ELK4): 1.1 fold enrichment (6-mer frequency, TF over GST control)
- binding signal (ETV2): 1.27 fold enrichment (6-mer frequency, TF over GST control)
- binding signal (ELF3): 1.18 fold enrichment (6-mer frequency, TF over GST control)
- binding signal (ETV1): 1.18 fold enrichment (6-mer frequency, TF over GST control)

Sequence: GCACAA
- binding signal (FLI1): 1.1 fold enrichment (6-mer frequency, TF over GST control)
- binding signal (ELK1): 1.13 fold enrichment (6-mer frequency, TF over GST control)
- binding signal (GABPA): 1.09 fold enrichment (6-mer frequency, TF over GST control)
- binding signal (ERG): 1.1 fold enrichment (6-mer frequency, TF over GST control)
- binding signal (ELF1): 1.09 fold enrichment (6-mer frequency, TF over GST control)
- binding signal (EHF): 1.1 fold enrichment (6-mer frequency, TF over GST control)
- binding signal (SPI1): 1.05 fold enrichment (6-mer frequency, TF over GST control)
- binding signal (SPIB): 1.09 fold enrichment (6-mer frequency, TF over GST control)
- binding signal (ELK3): 1.12 fold enrichment (6-mer frequency, TF over GST control)
- binding signal (FEV): 1.1 fold enrichment (6-mer frequency, TF over GST control)
- binding signal (ETV5): 1.07 fold enrichment (6-mer frequency, TF over GST control)
- binding signal (SPIC): 1.09 fold enrichment (6-mer frequency, TF over GST control)
- binding signal (ELF4): 1.11 fold enrichment (6-mer frequency, TF over GST control)
- binding signal (ELK4): 1.08 fold enrichment (6-mer frequency, TF over GST control)
- binding signal (ETV2): 1.03 fold enrichment (6-mer frequency, TF over GST control)
- binding signal (ELF3): 1.13 fold enrichment (6-mer frequency, TF over GST control)
- binding signal (ETV1): 1.04 fold enrichment (6-mer frequency, TF over GST control)
